In PubChem BioAssay (NCI):
Compounds without any hit were thinned out: in the full panel of roughly 83,000, 20% have a hit.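 The endpoint reported here, percent growth, reads 100 for growth as untreated, 0 for no net growth and -100 for all cells dead.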 The source made the active and inactive calls. The calls were made as follows: active = growth percent below 10; inactive = the rest.

Assays:
Assay in all cases: NCI-60 one-dose screen, 48 h (100 = growth as untreated, 0 = no growth, -100 = all killed)
[1] = test system: NCI-H23 lung; details: 10 µM unless noted
[2] = test system: NCI-H226 lung; details: 10 µM unless noted
[3] = test system: NCI-H322M lung; details: 10 µM unless noted
[4] = test system: HOP-62 NSCLC; details: 10 µM unless noted
[5] = test system: NCI-H460 lung; details: 10 µM unless noted
[6] = test system: NCI-H522 lung; details: 10 µM unless noted
[7] = test system: 786-0 renal; details: 10 µM unless noted
[8] = test system: COLO 205 colon; details: 10 µM unless noted
[9] = test system: DU-145 prostate; details: 10 µM unless noted
[10] = test system: K-562 leukemia; details: 10 µM unless noted
[11] = test system: MDA-MB-231 breast; details: 10 µM unless noted
[12] = test system: RXF 393 renal; details: 10 µM unless noted
[13] = test system: SF-268 CNS; details: 10 µM unless noted
[14] = test system: SF-295 CNS; details: 10 µM unless noted
[15] = test system: SF-539 CNS; details: 10 µM unless noted
[16] = test system: UACC-257 melanoma; details: 10 µM unless noted
[17] = test system: M14 melanoma; details: 10 µM unless noted
[18] = test system: HOP-92 NSCLC; details: 10 µM
[19] = test system: A549/ATCC NSCLC; details: 10 µM unless noted
[20] = test system: MALME-3M melanoma; details: 10 µM unless noted

Measured: growth

COc1ccc(C2CC(c3cccc(Nc4nc(Cl)nc5cc(OC)c(OC)cc45)c3)=Nc3c(N)nc(N)nc3N2)cc1 (stereo not drawn)
inactive: [1] 81.6% | [2] 84.8% | [3] 91.5% | [4] 53.4% | [5] 61.9% | [6] 78.6% | [7] 71.4% | [8] 96.4% | [9] 88.8% | [11] 87% | [12] 76.3% | [13] 86.5% | [14] 60.1% | [15] 91.9% | [16] 106% | [17] 93.5%
active: [10] 4.51%

O=S(=O)(NCCCNc1nccc(-c2[nH]c(-c3ccccc3)nc2-c2ccc(Cl)c(O)c2)n1)c1ccc(Br)cc1
active: [20] 2.55% | [12] -6.2% | [14] 2.98%
inactive: [1] 46.1% | [2] 38.3% | [3] 58.4% | [5] 22.3% | [18] 46% | [6] 26.6% | [19] 30.2% | [7] 53.4% | [8] 81.3% | [9] 47.7% | [10] 18.9% | [11] 43.4% | [13] 37.9% | [15] 46.7% | [16] 16.7%

CCN(CC)c1ccc(NC2=C(Cl)C(=O)c3nc(C)ccc3C2=O)cc1
active: [1] -10.3% | [10] 0.916% | [20] -11.1% | [11] -46.5% | [12] -95.1% | [16] -57.7%
inactive: [2] 87.9% | [3] 109% | [4] 130% | [5] 100% | [19] 100% | [7] 60.6% | [8] 101% | [9] 87.9% | [13] 90.8% | [14] 105% | [15] 102% | [17] 40.4%

COc1cc2nc(Cl)nc(Nc3cccc(C4=Nc5c(N)nc(N)nc5NC(c5ccccc5)C4)c3)c2cc1OC (stereo not drawn)
active: [10] 6.71%
inactive: [1] 83.5% | [2] 86.9% | [3] 92.9% | [4] 39.6% | [5] 87.4% | [6] 76.5% | [7] 77.5% | [8] 99.8% | [9] 85.9% | [11] 90.4% | [12] 84.5% | [13] 84.3% | [14] 75.8% | [15] 99.8% | [16] 108% | [17] 90.1%

Cc1cc(C)cc(C(=O)Nc2cccc(C#Cc3cccc4[nH]nc(N)c34)c2)c1
active: [10] 9.8% | [12] -10.9%
inactive: [1] 76.6% | [2] 67.3% | [3] 88.4% | [4] 67% | [5] 50.7% | [7] 89.9% | [8] 77.9% | [9] 71.9% | [20] 86.2% | [11] 40% | [13] 55% | [14] 65% | [15] 38.6% | [16] 90.7%

COc1ccc(C(=O)CSc2nc3c(c(Nc4ccc(S(N)(=O)=O)cc4)n2)CCCC3)cc1
inactive: [1] 88.1% | [2] 98% | [3] 107% | [4] 115% | [5] 91.2% | [7] 101% | [8] 108% | [9] 93.6% | [10] 72.7% | [20] 103% | [11] 88.1% | [12] 82.5% | [13] 108% | [14] 90.6% | [15] 83.1% | [16] 109% | [17] 104%

CN(C)CCCOc1ccc2c(c1)CN(C(=O)c1cc(C(=O)N3Cc4cccc(F)c4C3)ccc1O)C2
inactive: [1] 102% | [2] 97.2% | [3] 105% | [4] 120% | [5] 105% | [6] 97.7% | [7] 108% | [8] 109% | [9] 94.9% | [10] 88.8% | [20] 103% | [11] 103% | [12] 93.3% | [13] 100% | [14] 100% | [15] 91% | [16] 108% | [17] 106%

COC(=O)C[Se]C(=O)Cc1c(C)n(C(=O)c2ccc(Cl)cc2)c2ccc(OC)cc12
active: [14] 9.86%
inactive: [1] 11.5% | [2] 52.8% | [3] 44.7% | [5] 16.3% | [18] 53.2% | [6] 44.8% | [19] 18.7% | [7] 83.3% | [8] 49.5% | [9] 25.6% | [10] 54% | [20] 46.5% | [11] 30.9% | [13] 40.7% | [15] 39.9% | [16] 65.2%
